Records with an inconclusive call do not appear. Some of the results follow. Activity calls are given as the source filed them. Unless noted, calls come from the whole dose curve; as a rule, active = well fitted curve in the direction sought with a large enough effect; inconclusive = small, poorly fitted or top-dose-only effect, or another doubt; inactive = no such curve, though single readings can be large; an effect the other way counts as inactive or inconclusive.
What was measured:
[1] = Cytometric Cell-Based qHTS for Inhibitors of the mTORC1 Signaling Pathway in MEF (Tsc2-/-, p53-/-) Cells (AID 2660);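 note: Tsc2 and p53 null MEFs carrying empty vector with compound for 24 h; percent of cells above a phospho-rpS6 to PI ratio cutoff in each well; series mostly up to about 38 µM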
Summary of the method: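 Cells are plated, treated with compound for 24 hrs at 37 degree Celsius, then fixed, blocked and immunostained for phospho-rpS6 Ser235/236. Propidium iodide counterstain follows. Per-well % positive cells is derived from the PI-normalized phospho-S6 signal.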

[2] = High Content Imaging Cell-Based qHTS for Inhibitors of the mTORC1 Signaling Pathway in MEF (Tsc2-/-, p53-/-) Cells (AID 2666);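 note: percent of cells scored positive for phospho-rpS6 Ser235/236 immunostaining by imaging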
Summary of the method: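 MEF Tsc2-/- p53-/- (empty vector), DMEM/10% FBS; cpd 24 h 37 °C; PFA fix, Alexa-488 p-rpS6 S235/236 Ab, Hoechst; imaged; rapamycin-defined inhibition; % positive cells/well.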

[3] = High Content Imaging Cell-Based qHTS for Inhibitors of the mTORC1 Signaling Pathway in MEF Cells (AID 2667);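 note: Tsc2-/- p53-/- MEFs stably re-expressing wild-type Tsc2 exposed 24 h; series mostly up to about 38 µM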
Summary of the method: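 Read-out is the share of phospho-rpS6-positive cells per well, from Hoechst-normalized Alexa-488 Ser235/236 staining imaged on IN Cell. Cells: WT Tsc2-expressing Tsc2-/-, p53-/- MEFs exposed to compound for 24 hrs.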

[4] = Cytometry Cell-Based qHTS for Inhibitors of the mTORC1 Signaling Pathway in MEF cells (AID 2668);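 note: Tsc2-/- p53-/- mouse embryonic fibroblasts stably re-expressing wild-type Tsc2; percent cells positive for phospho-rpS6 Ser235/236 relative to propidium iodide stain; series mostly up to about 38 µM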
Summary of the method: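 In MEFs grown in DMEM + 10% FBS, a 24 hrs compound exposure preceded imaging of phospho-rpS6 Ser235/236 by laser-scanning cytometry.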

[5] = Validation screen for small molecules that induce DNA re-replication in MCF 10A normal breast cells (AID 463097); note: nearly all actives have a fitted effect of over 60% in size
Summary of the method: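 Following 48 hr compound incubation (37 C, 5% CO2), MCF 10A cells receive Hoechst for 40 min at 37 C. Nuclei are then scanned (excitation 405 nm, emission 500-530 nm) for total fluorescence intensity.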

[6] = biological target: Ubiquitin carboxyl-terminal hydrolase 2 (Homo sapiens) (UniProt O75604); test: qHTS Validation Assay for Inhibitors of Ubiquitin-specific Protease USP2a Using CHOP2 as the Reporter (AID 463106)
Chain of Ubiquitin carboxyl-terminal hydrolase 2 (Homo sapiens) (O75604 whole entry, looked up): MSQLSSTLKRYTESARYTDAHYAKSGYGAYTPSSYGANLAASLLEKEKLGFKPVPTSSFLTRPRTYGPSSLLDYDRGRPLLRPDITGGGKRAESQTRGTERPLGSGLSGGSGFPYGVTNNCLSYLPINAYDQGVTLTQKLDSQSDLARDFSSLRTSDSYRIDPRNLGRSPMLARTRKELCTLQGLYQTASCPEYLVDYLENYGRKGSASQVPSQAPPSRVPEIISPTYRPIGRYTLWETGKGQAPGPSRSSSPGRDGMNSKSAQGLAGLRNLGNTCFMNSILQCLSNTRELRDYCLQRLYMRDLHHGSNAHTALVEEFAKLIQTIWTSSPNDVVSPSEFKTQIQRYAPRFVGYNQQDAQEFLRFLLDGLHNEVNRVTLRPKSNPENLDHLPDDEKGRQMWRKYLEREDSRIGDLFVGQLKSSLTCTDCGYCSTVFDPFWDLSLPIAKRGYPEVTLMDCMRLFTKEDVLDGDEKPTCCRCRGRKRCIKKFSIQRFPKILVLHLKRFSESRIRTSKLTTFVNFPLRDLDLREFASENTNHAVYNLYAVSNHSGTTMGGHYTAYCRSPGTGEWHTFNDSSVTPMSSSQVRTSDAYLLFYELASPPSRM
Summary of the method: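 Fluorescence read-out at Ex 485nm/Em 531nm after 60min RT, following addition of 25nM Ub-CHOP2 plus 25nM reporter substrate to USP2 core (10nM) pretreated 30min with compound. Data normalized to NEM full inhibition; concentration-response curves fitted.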

[7] = biological target: DNA polymerase III PolC-type (Bacillus subtilis (strain 168)) (UniProt P13267); test: qHTS Validation Assay for the Inhibitors of DNA Replication in Gram-Positive Bacteria (AID 485295);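 note: reconstituted holoenzyme with PolC plus beta clamp SSB and primase; PicoGreen fluorescence of double-stranded DNA made on primed circular M13 template; series mostly up to about 57 µM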
Chain of DNA polymerase III PolC-type (Bacillus subtilis (strain 168)) (P13267 whole entry, looked up): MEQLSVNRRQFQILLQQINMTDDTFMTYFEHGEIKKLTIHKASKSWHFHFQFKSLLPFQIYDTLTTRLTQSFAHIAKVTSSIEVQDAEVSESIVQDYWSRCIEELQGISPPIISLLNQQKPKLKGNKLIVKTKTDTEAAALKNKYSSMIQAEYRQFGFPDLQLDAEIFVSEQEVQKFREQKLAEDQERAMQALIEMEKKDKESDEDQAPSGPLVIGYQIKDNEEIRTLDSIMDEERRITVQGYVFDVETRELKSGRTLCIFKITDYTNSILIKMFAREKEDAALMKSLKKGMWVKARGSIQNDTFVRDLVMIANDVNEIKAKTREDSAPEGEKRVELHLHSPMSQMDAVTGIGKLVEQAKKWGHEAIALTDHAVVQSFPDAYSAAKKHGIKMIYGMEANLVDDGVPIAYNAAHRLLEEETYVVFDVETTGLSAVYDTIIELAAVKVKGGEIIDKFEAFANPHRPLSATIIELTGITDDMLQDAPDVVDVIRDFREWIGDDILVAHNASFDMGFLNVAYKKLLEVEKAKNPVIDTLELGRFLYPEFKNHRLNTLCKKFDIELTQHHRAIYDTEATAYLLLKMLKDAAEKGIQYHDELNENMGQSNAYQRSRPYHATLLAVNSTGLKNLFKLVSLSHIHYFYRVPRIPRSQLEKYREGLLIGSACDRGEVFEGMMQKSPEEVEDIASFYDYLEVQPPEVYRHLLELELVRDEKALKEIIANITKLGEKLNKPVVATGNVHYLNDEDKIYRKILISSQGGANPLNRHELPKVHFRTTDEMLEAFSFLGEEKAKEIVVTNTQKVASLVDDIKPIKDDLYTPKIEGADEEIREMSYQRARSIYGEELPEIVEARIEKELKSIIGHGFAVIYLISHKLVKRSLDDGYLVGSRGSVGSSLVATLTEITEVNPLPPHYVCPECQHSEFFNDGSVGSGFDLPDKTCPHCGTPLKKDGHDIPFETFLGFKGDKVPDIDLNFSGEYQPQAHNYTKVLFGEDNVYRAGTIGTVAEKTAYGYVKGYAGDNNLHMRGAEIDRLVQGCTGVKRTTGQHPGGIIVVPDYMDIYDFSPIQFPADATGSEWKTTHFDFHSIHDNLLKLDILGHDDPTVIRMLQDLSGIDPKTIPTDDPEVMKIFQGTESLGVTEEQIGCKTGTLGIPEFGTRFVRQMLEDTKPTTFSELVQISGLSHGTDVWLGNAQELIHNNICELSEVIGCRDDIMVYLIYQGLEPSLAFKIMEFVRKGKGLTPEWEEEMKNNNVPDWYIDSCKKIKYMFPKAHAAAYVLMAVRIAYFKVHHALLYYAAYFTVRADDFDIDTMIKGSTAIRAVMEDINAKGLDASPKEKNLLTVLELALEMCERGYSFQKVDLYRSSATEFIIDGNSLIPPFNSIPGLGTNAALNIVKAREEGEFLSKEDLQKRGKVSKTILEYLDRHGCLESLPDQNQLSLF
Summary of the method: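 Inhibition of DNA synthesis by the reconstituted PolC holoenzyme, monitored through PicoGreen staining of dsDNA formed from ssM13Gori, dNTPs and NTPs, with compound preincubation and room-temperature reaction.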

[8] = biological target: Tumor susceptibility gene 101 protein (Homo sapiens) (UniProt Q99816); test: qHTS Validation Assay for Iinhibitors of HIV-1 Budding by Blocking the Interaction of PTAP/TSG101 (AID 485342; calls by dose curve)
Chain of Tumor susceptibility gene 101 protein (Homo sapiens) (Q99816 whole entry, looked up, the tested form may be a part): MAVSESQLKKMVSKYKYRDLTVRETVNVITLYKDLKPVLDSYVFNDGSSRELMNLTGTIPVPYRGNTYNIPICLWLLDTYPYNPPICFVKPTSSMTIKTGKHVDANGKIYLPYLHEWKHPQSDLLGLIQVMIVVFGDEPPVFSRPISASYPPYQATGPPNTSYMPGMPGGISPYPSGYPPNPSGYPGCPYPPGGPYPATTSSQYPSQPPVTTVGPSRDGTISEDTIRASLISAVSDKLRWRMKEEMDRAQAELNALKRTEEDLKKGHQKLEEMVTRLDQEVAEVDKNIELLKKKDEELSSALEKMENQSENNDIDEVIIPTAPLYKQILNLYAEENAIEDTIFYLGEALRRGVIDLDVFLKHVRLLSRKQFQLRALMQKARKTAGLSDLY
Summary of the method: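 Compound wells held the Tsg101 binding domain (10 uM) and a FITC-conjugated PTAP peptide (50 nM) in buffer at pH 7.5 containing 0.15 M NaCl and 0.01% Tween 20; polarization was recorded after 20 min, r.t.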

[9] = qHTS Validation Assay to Find Inhibitors of Chronic Active B-Cell Receptor Signaling (AID 485345; active = well fitted curve in the direction sought with a large enough effect in the main read-out, with a control signal flat, not every such curve was filed as active)
Summary of the method: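 TMD8 ABC-DLBCL cells stably carrying doxycycline-inducible IkappaBalpha–green luciferase fusion plus unfused red luciferase; compounds 46 uM to 3 nM, 4 h at 37C with doxycycline. Corrected green/red luminescence ratio normalized to 10 uM MG-132 and basal cell wells; curves fitted.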

[10] = biological target: Beta-2 adrenergic receptor (Homo sapiens) (UniProt P07550); test: qHTS validation assay of beta-arrestin-biased ligands of beta2-adrenergic receptor (AID 485366)
Chain of Beta-2 adrenergic receptor (Homo sapiens) (P07550 whole entry, looked up): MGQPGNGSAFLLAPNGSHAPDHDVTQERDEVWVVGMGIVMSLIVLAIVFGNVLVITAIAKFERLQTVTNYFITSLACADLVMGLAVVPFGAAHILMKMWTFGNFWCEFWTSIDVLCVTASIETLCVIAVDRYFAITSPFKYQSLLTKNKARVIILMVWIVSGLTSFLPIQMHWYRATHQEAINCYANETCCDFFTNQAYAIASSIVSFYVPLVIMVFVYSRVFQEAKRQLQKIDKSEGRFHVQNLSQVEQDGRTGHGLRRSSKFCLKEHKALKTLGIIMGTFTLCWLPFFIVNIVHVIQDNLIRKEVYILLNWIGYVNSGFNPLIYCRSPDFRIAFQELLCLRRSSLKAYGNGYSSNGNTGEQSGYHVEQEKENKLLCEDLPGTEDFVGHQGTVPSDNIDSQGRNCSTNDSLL
Summary of the method: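 Compound series up to 46 microM applied to beta2-AR/beta-arrestin Tango cells, 18 hr, 37 degrees C, 5% CO2. Read-out: tTA-driven luciferase luminescence, converted to %Activity; concentration-response curves assigned curve classes.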

[11] = biological target: ATP-dependent 6-phosphofructokinase (Trypanosoma brucei brucei) (UniProt O15648); test: qHTS Validation Assay to Find Inhibitors of T. brucei phosphofructokinase (AID 485368)
Summary of the method: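 qHTS format, up to 57 uM. PFK 1.25 nM; F6P 0.5 mM; ATP 0.1 mM; 5 mM MgCl2, 0.01% Tween20, 0.1% BSA; 0.1 M TEA pH 8.0; 45 min RT; ADP-Glo readout; no-enzyme control = full inhibition.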

[12] = Quantitative high throughput screen for delayed death inhibitors of the malarial parasite plastid, 96 hour incubation (AID 488745);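 note: luciferase-expressing P. falciparum in erythrocytes at 2% hematocrit and 0.1% parasitemia; series mostly up to about 29 µM; nearly all actives have a fitted effect of over 70% in size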
Summary of the method: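 Readout is firefly luciferase luminescence from an integrated reporter in P. falciparum; lower signal marks inhibited growth. Cultures at 2% hematocrit and 0.1% parasitemia were treated with compound across two generations (96 h, 37 C, 5% CO2).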

[13] = biological target: Thioredoxin reductase 1, cytoplasmic (Rattus norvegicus) (UniProt O89049); test: qHTS Assay for Substrates of Mammalian Selenoprotein Thioredoxin Reductase 1 (TrxR1) (AID 488772);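 note: series mostly up to about 57 µM; a drop in NADPH fluorescence below the no-compound background marks a TrxR1 substrate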
Chain of Thioredoxin reductase 1, cytoplasmic (Rattus norvegicus) (O89049 whole entry, looked up): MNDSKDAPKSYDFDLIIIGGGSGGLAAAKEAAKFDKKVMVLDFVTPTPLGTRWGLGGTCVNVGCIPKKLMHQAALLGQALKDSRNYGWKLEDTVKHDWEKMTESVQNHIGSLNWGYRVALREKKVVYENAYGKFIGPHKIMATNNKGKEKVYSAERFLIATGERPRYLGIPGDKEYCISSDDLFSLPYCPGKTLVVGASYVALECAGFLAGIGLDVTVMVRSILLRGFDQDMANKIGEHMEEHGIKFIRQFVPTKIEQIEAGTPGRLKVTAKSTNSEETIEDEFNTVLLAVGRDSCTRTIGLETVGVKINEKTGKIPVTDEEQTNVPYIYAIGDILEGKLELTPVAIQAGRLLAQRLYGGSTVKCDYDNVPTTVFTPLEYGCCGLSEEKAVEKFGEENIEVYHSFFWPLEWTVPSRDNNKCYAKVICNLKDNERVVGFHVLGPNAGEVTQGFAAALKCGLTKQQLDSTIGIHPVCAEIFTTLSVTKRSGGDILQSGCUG
Summary of the method: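 In this dual-purpose format, potential substrates are identified from the first fluorescence read after selenite addition, not from the 8-minute delta. Rat enzyme is preincubated with NADPH and then with compound at ~22 deg C.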

[14] = biological target: Thioredoxin reductase 1, cytoplasmic (Rattus norvegicus) (UniProt O89049); test: qHTS Assay for Inhibitors of Mammalian Selenoprotein Thioredoxin Reductase 1 (TrxR1) (AID 488773); settings: Potency: inhibition;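 note: drop in NADPH fluorescence over an 8 min run after selenite addition; series mostly up to about 57 µM; nearly all actives have a fitted effect of over 40% in size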
Summary of the method: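 Inhibition is scored from the loss of NADPH fluorescence between first and last reads of an 8-min kinetic run. Selenite (400 uM) was the substrate, added after 15 min compound preincubation at room temperature.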

[15] = biological target: M-phase phosphoprotein 8 (Homo sapiens) (UniProt Q99549); test: qHTS Validation Assay for Inhibitors for MPP8 Chromodomain Interactions with Methylated Histone Tails (AID 488949);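 note: 50 nM MPP8 with 50 nM peptide preformed then compounds added for 30 min; AlphaScreen signal from MPP8 chromodomain bound to biotinylated H3K9me3 peptide; top concentration of the series differs between compounds; nearly all actives have a fitted effect of over 55% in size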
Chain of M-phase phosphoprotein 8 (Homo sapiens) (Q99549 whole entry, looked up): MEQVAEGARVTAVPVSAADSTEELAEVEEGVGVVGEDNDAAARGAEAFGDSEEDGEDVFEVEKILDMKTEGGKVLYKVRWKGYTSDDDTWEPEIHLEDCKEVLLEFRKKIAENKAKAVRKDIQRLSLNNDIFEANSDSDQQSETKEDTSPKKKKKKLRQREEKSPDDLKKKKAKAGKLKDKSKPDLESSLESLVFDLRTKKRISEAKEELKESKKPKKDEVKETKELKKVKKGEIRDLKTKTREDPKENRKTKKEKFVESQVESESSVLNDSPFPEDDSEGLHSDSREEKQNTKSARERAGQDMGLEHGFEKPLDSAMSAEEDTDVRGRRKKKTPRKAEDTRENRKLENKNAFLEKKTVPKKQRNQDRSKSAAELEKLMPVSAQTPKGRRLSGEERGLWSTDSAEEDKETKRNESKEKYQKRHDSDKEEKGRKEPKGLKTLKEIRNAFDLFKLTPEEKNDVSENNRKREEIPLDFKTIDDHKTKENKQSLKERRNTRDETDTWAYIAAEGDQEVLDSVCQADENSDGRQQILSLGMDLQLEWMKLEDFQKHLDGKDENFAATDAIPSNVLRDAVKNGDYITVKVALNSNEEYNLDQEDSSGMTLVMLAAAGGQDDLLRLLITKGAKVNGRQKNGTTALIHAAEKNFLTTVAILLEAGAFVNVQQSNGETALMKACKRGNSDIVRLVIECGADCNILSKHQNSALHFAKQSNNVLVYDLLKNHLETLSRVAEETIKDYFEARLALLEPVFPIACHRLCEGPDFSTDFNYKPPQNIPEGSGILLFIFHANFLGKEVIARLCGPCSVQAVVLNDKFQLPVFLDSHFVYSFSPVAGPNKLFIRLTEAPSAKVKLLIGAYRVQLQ
Summary of the method: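 Chemiluminescent proximity assay: histidine-tag capture via nickel acceptor beads, biotin peptide via streptavidin donor beads. Protein and peptide each at 50 nM, pH 7.4, with 30 min incubations at room temperature for complex formation, compound exposure and bead binding.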

[16] = biological target: Chromobox protein homolog 1 (Homo sapiens) (UniProt P83916); test: qHTS Validation Assay for Inhibitors of HP1-beta Chromodomain Interactions with Methylated Histone Tails (AID 488953);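 note: loss of AlphaScreen luminescence from HP1-beta binding biotinylated H3K9me3 peptide; series mostly up to about 110 µM; nearly all actives have a fitted effect of over 50% in size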
Chain of Chromobox protein homolog 1 (Homo sapiens) (P83916 whole entry, looked up): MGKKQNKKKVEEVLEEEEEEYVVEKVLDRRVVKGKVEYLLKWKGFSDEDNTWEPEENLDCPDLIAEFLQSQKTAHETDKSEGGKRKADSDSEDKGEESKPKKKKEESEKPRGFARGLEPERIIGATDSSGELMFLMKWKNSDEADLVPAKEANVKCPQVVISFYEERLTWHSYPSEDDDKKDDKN
Summary of the method: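 Disruption of preformed HP1-beta:H3K9me3 peptide complexes (both 50 nM, PBS pH 7.4 with 0.01% Tween-20) is measured by AlphaScreen after 30 min compound exposure at room temperature, using streptavidin donor and nickel chelate acceptor beads at 10 ug/mL final.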

[17] = biological target: Methanococcus maripaludis chaperonin (MmCpn) (UniProt Q6LX38); test: High-Throughput Screening for Modulators of Cytosolic Chaperonin Activity: MmCpn Primary Screen (AID 488978)
Summary of the method: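 HTRF readout (320 nm excitation, 590/665 nm emission) of ADP generated by 50 nM MmCpn hydrolysing 30 uM ATP during 10 min at 37C; compound preincubated 5 min RT.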

[18] = Quantitative high throughput screen for delayed death inhibitors of the malarial parasite plastid, 48 hour incubation (AID 488752); note: nearly all actives have a fitted effect of over 65% in size
Summary of the method: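 First, compound was pinned into RPMI 1640 medium containing 0.5% Albumax. Next, reporter-parasite-infected erythrocytes were added to 2% hematocrit and 0.1% parasitemia. After 48 h at 37 C under 5% CO2, luciferase detection reagent was added and luminescence read.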

[19] = biological target: Flap endonuclease 1 (Homo sapiens) (UniProt P39748); test: qHTS Validation Assay for the Inhibitors of Human Flap endonuclease 1 (FEN1) (AID 488816)
Chain of Flap endonuclease 1 (Homo sapiens) (P39748 whole entry, looked up): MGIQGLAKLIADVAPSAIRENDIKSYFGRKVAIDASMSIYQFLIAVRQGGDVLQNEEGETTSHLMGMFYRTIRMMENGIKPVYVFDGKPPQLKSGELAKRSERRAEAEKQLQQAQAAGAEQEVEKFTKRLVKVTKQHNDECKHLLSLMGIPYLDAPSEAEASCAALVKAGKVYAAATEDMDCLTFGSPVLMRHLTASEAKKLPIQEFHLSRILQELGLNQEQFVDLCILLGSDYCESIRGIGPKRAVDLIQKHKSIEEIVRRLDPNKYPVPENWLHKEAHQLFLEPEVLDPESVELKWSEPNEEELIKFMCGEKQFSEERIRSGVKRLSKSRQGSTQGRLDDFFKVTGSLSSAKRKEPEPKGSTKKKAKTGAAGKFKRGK
Summary of the method: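 Enzyme reagent 10 nM; cpds pinned; 15 min RT preinc.; substrate 50 nM final; reads t=0 and 15 min; no-enzyme buffer wells as neg. control; normalized data, 4-parameter Hill fit.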

[20] = biological target: DNA repair nuclease/redox regulator APEX1 (Homo sapiens) (UniProt P27695); test: Confirmation qHTS Assay for Inhibitors of the Human Apurinic/apyrimidinic Endonuclease 1 (APE1) (AID 2572);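 note: fluorescence gain from purified APE1 cutting a TAMRA/BHQ-2 THF abasic duplex; nearly all actives have a fitted effect of over 30% in size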
Summary of the method: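 Cleavage of a tetrahydrofuran abasic site in a 50 nM (final) TAMRA/BHQ-2 duplex was tracked by rising fluorescence, measured in kinetic mode; reaction progress computed from the first-to-third read difference.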

Measured: Potency

Cn1ccnc1
not listed: [18] | [19] | [20]
inactive: all other assays above

N[C@H](C(=O)O)[C@H](O)C(=O)O
not listed: [17] | [20]
inactive: all other assays above

N[C@@H](Cc1ccc(O)c(I)c1)C(=O)O
not listed: [20]
inactive: all other assays above

CC1CCN=C(N)S1 (configuration not stated)
not listed: [15] | [20]
inactive: all other assays above

CN(C)CCC(c1ccc(Br)cc1)c1ccccn1 (configuration not stated)
not listed: [15] | [20]
inactive: all other assays above

NC(N)=N[C@@H](CCC(=O)O)C(=O)O
not listed: [16] | [20]
inactive: all other assays above

CSC(=N)N
not listed: [17] | [20]
inactive: all other assays above

NC1CCN(O)C1=O (configuration not stated)
not listed: [1] | [2] | [11] | [16]
inactive: all other assays above

Source: PubChem BioAssay (NCATS)
